APE1 inh: blocks human APE1 abasic DNA cleavage; Potency, µM (highest dose often 65.8 µM), for inactives: at the highest dose activity change, negative = inhibition, actives largely listed as inhibitors; recombinant APE1, TAMRA/BHQ-2 abasic DNA cleavage fluorescence; hit rate 0.35% among 350,000; AID 2517;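 further: plate controls were vehicle for no effect and reference inhibitor for full effect; nearly all actives have a fitted effect of over 55% in size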
Target sequence (P27695 whole entry, looked up): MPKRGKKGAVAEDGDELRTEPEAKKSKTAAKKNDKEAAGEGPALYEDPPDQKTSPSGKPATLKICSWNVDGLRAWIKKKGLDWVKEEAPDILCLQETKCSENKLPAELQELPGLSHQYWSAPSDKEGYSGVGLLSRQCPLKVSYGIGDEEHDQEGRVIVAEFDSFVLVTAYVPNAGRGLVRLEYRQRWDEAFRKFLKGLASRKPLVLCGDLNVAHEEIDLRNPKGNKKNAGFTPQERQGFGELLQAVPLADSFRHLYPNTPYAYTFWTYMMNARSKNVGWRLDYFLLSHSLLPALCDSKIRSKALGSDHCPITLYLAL
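Readout is kinetic fluorescence (ex 525, em 598 nm) from cleavage of 50 nM TAMRA/BHQ-2 THF abasic duplex by 0.75 nM APE1, compound added 15 min beforehand at RT.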
POLB inh: DNA polymerase beta (human) inhibition; P06746; Pol beta primer extension/strand displacement, fluorescence kinetic; AID 485314; Potency, µM (titrated, usually from 114 µM), for the others: top-dose activity change, negative = inhibition, hits mostly inhibitors; hit rate 1.3% among 340,000; further: on the % scale 0 is the no-effect control and ±100 the full control effect
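Kinetic readout of DNA synthesis with strand displacement by Pol beta. Compound and 10 nM enzyme sit 15 min at room temperature; 50 nM substrate starts the reaction, read immediately and at 10 min.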
L3MBTL1 block: L3MBTL1 (human) inhibition; hit rate 0.66% among 230,000; Potency, µM (top dose mostly 57.1 µM), inactives show at the highest dose activity, negative = inhibition, most hits filed as inhibitors; AlphaScreen L3MBTL1–H3K9me1 peptide binding; AID 485360; Q9Y468; further: on the % scale 0 is the no-effect control and ±100 the full control effect; nearly all actives have a fitted effect of over 60% in size
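AlphaScreen assay: L3MBTL1 (50 nM final) was preincubated 30 min at room temperature with biotinylated H3(1-15)K9me1 peptide (75 nM final), then 30 min with library compounds; streptavidin donor and nickel chelate acceptor beads (10 ug/mL final) added, 30 min dark.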
POLK inh: DNA polymerase kappa (human) inhibition; Q9UBT6; purified Pol kappa, fluorescent DNA synthesis assay, 10 min; Potency, µM (top dose mostly 107 µM), inactives show at the highest dose activity, negative = inhibition, hits mostly inhibitors; hit rate 0.53% among 400,000; further: on the % scale 0 is the no-effect control and ±100 the full control effect
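First, compounds were pin-transferred onto 10 nM Pol kappa. After 15 min at room temperature, substrate was added to 50 nM final. Fluorescence was then measured kinetically at 0 and 10 min.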
Pol iota inh: DNA polymerase iota (human) inhibition; hit rate 1% among 390,000; Q9UNA4; Pol iota fluorescent replication assay, 10 min; Potency, µM (highest dose often 115 µM), without a hit: at the top dose activity, negative = inhibition, most hits filed as inhibitors
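Pol iota at 10 nM preincubated 15 min with compounds at room temperature; reaction started with fluorescent substrate, 50 nM final. Fluorescence read kinetically at 0 and 10 min; buffer-only wells as negative control.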
Pol eta inh: DNA polymerase eta (human) inhibition. Q9Y253. recombinant Pol eta, fluorescent DNA replication assay. Potency, µM (titrated, usually from 114 µM), for inactives: top-dose activity change, negative = inhibition, actives largely listed as inhibitors. hit rate 1.2% among 390,000. AID 588591; further: on the % scale 0 is the no-effect control and ±100 the full control effect
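Fluorescent replication assay: 50 nM final substrate added after a 15 min room-temperature compound preincubation with 10 nM enzyme. Signal taken at 0 min and again at 10 min.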
An asterisk follows results filed as active; ? = inconclusive; · = not tested or not shown; ! = not active in a repeat; [ ] = dose if it differs, or a comment. The list is not random: actives were taken first. Their share in the collection is about 2.5%. The call rests on the fitted dose curve; in most records, active means well fitted curve in the direction sought with a large enough effect; inconclusive means small, poorly fitted or top-dose-only effect, or another doubt; inactive means no such curve, though single readings can be large; an effect the other way counts as inactive or inconclusive. Potency means the concentration at half of the fitted maximal effect.

SMILES | APE1 inh | POLB inh | L3MBTL1 block | POLK inh | Pol iota inh | Pol eta inh
COc1cc(/C=C2\C(=N)N3N=C(S(C)(=O)=O)SC3=NC2=O)ccc1OC(=O)c1ccco1 | ? | -13% | · | -41% | 20µM* | 22µM*
O=C(O)C1Nc2c(cccc2C(F)(F)F)C2C=CCC12 (stereo not drawn) | 17µM* | ? | · | · | · | ·
COC(=O)c1ccc(N)cc1O | ? | 11% | · | -19% | 2% | 7%
COc1ccc(NS(=O)(=O)c2ccc3c(c2)CCCN3C(=O)C2CCC2)cc1OC | · | -3% | · | -4%[60.1 µM] | 11% | -22%
O=C(OCC(=O)N1CCCCC1)c1cc2ccccc2cc1O | 1% | 3% | 12% | -10% | 8% | -14%
Cc1ccc(S(=O)(=O)N2CCN(c3nc(-n4ccnc4)nc4ccccc34)CC2)cc1 | · | · | · | -6% | ? | ·
O=C1OC(c2ccc3ccccc3c2O)(c2ccc3ccccc3c2O)c2ccccc21 | · | · | · | ? | ? | 25µM*
CC(C)COCc1ccc(O)c2ncccc12 | 0% | 16% | 20µM* | -5% | 37% | -17%
O=C(O)CCC[C@H](O)\C=C/C=C/C=C/[C@H](O)C/C=C\CCCCCO | 0% | · | · | · | · | ·
O=[N+]([O-])c1ccc(-c2nc(NCc3ccccc3)c3ccccc3n2)cc1 | 6% | 1% | 5% | -16% | 46% | 79µM*
CCOC(=O)C1Nc2ccccc2C2C(O)C(O)CC12 (stereo not drawn) | · | · | · | -31% | 25µM* | 10%
COc1cc2c(cc1OC)C(C)N(C(=O)Nc1ccc(F)cc1)CC2 (stereo not drawn) | 8% | 7% | · | -11% | -7% | -11%
O=C(NNC(=O)c1cc2cc3ccccc3nc2s1)c1cccc(C(F)(F)F)c1 | ? | 22µM* | -3% | ? | ? | ?
O=C(O)c1ccc(Cl)c2c1C1C=CCC1C(c1ccccn1)N2 (stereo not drawn) | 25µM* | 8.9µM* | · | · | · | ·
CCOC(=O)c1sc(Nc2nc3cc4c(cc3s2)OCO4)cc1C | ? | 35µM* | 5% | -5% | 11% | ?
O=C1S/C(=C\c2ccc(O)c([N+](=O)[O-])c2)C(=O)N1Cc1cccc([N+](=O)[O-])c1 | ? | 32µM* | ? | ? | ? | ?
C=CC[n+]1ccc(/C=C2\C=Cc3cc(C)ccc3N2CC)c2ccccc21 | 6% | ? | · | 50µM* | ? | -15%
CCOc1cc(C(c2c(C)[nH][nH]c2=O)c2c(C)[nH][nH]c2=O)cc(Cl)c1O | -8% | 52% | · | -2% | 25µM* | 10%
Cc1ccc(NS(=O)(=O)c2ccc3c(c2)[C@H]2C=CC[C@H]2[C@@H](c2ccc(F)cc2)N3)cc1C | · | 4% | · | 6% | 14% | -14%
Cc1ccc(/C=C2\SC(=S)N(CCCC(=O)NC3CCCC3)C2=O)cc1 | 14% | 48% | · | -12% | ? | 0%
N#Cc1c(SCC(=O)Nc2cccc(C(F)(F)F)c2)sc2c(O)cc(=O)[nH]c12 | -1% | 44% | · | 25µM* | ? | 20µM*
CCC(/C=C1\Sc2ccc(OC)cc2N1CCO)=C\c1sc2ccc(OC)cc2[n+]1CCO | ? | 22µM* | ? | ? | ? | 14µM*
O=C(O)c1ccc(/C=N/O)cc1 | 15% | 29% | 11% | -2% | 37% | -19%
Cc1ccc(OCC(=O)NNC(=O)c2ccc(NC(=O)C3CC3)cc2)c(C)c1 | 12% | 1% | · | -9% | 26% | -21%
Cc1ccc(-n2nc(C)c3c2OC(N)=C(C#N)C3c2ccco2)cc1 (stereo not drawn) | -3% | 13% | ? | -8% | -6% | -14%
SMILES | APE1 inh | POLB inh | L3MBTL1 block | POLK inh | Pol iota inh | Pol eta inh
CCN1C(=O)[C@@H]2Cc3c([nH]c4ccccc34)C(c3ccc(OC)cc3)N2C1=S (stereo partly drawn) | 33% | 7% | · | 1% | ? | -1%
COc1ccc(-n2c(-c3ccccc3)cc3c2CCCC3=O)cc1 | 1% | -30% | 32µM* | -8% | 16% | -22%
O=C(N/N=C1\CCCc2oc(C(=O)O)cc21)c1ccccc1 | -1% | 9% | 2% | -11% | -6% | 3%
C1=CN2CC=Cc3cc(/C=C/c4ccnc5ccccc45)cc(c32)C1 | · | · | · | ? | 79µM* | ·
CC1=Nc2ccccc2/C1=C/c1c(C)[nH]c2ccccc12 | · | · | · | -7% | 52% | -12%
O=C(c1cc2ccc3cccnc3c2[nH]1)N1CCN(c2ccccc2)CC1 | · | 12% | · | 2% | -8% | 10%
CC(C)N(C)Cc1nnnn1CC(=O)N(C)Cc1cccc(Cl)c1 | 5% | -11% | · | 3% | -12% | -10%
C=C1C=C(C)n2ncc(C(=O)Nc3ccc(C)cn3)c2N1 | · | · | · | -1% | ? | ·
COc1cccc2c1C(=O)c1c(O)c3c(c(O)c1C2=O)C[C@@](O)(C(=O)CO)C[C@@H]3O[C@H]1C[C@H](N)[C@@H](O)[C@H](C)O1 | · | · | · | ? | 40µM* | ?
O=C(O)CCc1ccc(-c2ccccc2)n1Cc1ccco1 | 3% | -2% | · | ? | ? | 16µM*
Cc1ccc(NC(=O)CSc2ccc3nnc(CCNS(=O)(=O)c4ccccc4)n3n2)cc1Cl | · | 9% | · | 3% | 21% | -15%
O=C(CCc1ccccc1)NNC(=O)COc1ccc(Br)cc1 | 23%[12.4 µM] | ? | · | ? | 50µM* | 11%
Cc1ccc(C)c(OCC(=O)Nc2nonc2NC(=O)COc2cc(C)ccc2C)c1 | -1% | -25% | · | -7% | ? | -11%
Cc1nc2c(C(=O)NCCc3ccc(Cl)cc3)c[nH]n2c(=O)c1Cc1ccccc1F | · | ? | · | -13% | 71µM* | ?
COc1ccc(-c2noc(CSc3nnc(C)n3-c3cccc(C)c3)n2)cc1 | · | 8% | · | 7% | 24% | -17%
O=C(N=Nc1c(O)[nH]c2ccc(F)cc12)c1ccc(NS(=O)(=O)c2cccs2)cc1 | -32% | · | 2% | -8% | 20% | ?
Cc1ccc2oc(=O)c3cc(C(=O)NCCN4CCN(C)CC4)sc3c2c1 | 5% | 61% | 35µM* | -13% | -4% | ?
CCc1noc(C)c1C(=O)OCC(=O)Nc1ccc2c(c1)OCO2 | -4% | · | 1% | 1% | 18% | -17%
COc1cc2c[n+](C)c3c4ccccc4ccc3c2cc1OC | · | · | · | 32µM* | ? | ?
O=C(NCc1cc([N+](=O)[O-])ccc1O)c1cccnc1Sc1ccccc1Cl | -9% | 18% | · | -4% | -21% | 1%
COc1ccc(C(=O)COC(=O)[C@H](C)Nc2ccc(C(F)(F)F)cc2[N+](=O)[O-])c(OC)c1 | ? | 40µM* | -22% | -27% | ? | ?
Cc1cccc(C)c1NC(=O)CN(C)C(=O)c1ccccc1OCc1ccc(F)cc1 | 8% | · | 1% | 5% | 21% | -23%
Fc1cccc(Nc2nc(-c3ccncc3)nc3ccccc23)c1 | · | 13µM* | 17% | -23% | ? | 14µM*
CN(C)C(=O)CCc1nc2sc3c(c2c(=O)[nH]1)CCCC3 | 1% | -1% | · | -5% | -7% | -15%

Screens as filed in PubChem BioAssay.
